Reference: publication PMC7862700, “An all-to-all approach to the identification of sequence-specific readers for epigenetic DNA modifications on cytosine”

How the values were obtained:
Experiment in all cases: DAPPL (digital affinity profiling via proximity ligation, sequencing); 10 mM Tris-HCl pH 7.5, 50 mM NaCl, 1 mM DTT, 4% glycerol, room temperature, 30 min; GST-TFs on glutathione beads, 16-mer random dsDNA library, 0.1% formaldehyde crosslink after washing; high values mean tight binding
Conditions in all cases: protein: recombinant; tags: N-terminal GST; dsDNA, one strand shown
ERF = target: T1, ERF (Homo sapiens, UniProt P50548 1-548)
T1 sequence: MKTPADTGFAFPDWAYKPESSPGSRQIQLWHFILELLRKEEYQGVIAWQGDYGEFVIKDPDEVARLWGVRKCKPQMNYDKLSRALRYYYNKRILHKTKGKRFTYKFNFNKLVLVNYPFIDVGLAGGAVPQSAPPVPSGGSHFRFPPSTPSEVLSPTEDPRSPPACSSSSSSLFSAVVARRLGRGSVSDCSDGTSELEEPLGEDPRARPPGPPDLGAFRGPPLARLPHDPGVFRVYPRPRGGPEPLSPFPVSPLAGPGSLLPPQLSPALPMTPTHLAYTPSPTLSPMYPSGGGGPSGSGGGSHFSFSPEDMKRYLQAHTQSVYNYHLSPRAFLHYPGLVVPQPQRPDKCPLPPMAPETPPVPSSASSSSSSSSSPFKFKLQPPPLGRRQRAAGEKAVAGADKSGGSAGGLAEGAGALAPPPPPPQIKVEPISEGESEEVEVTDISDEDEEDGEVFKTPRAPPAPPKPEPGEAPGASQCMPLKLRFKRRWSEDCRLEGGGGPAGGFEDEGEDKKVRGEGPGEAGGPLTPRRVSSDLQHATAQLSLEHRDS
How it was run: (§1)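 Yeast served to express human transcription factors as GST fusions, which were then captured on glutathione beads and labelled with DNA barcodes. Pooled with a tag-only sample, they were incubated with 200 nmole of a 16-mer random double-stranded DNA library for 30 min at room temperature in Tris/NaCl/DTT/glycerol buffer, washed, crosslinked with 0.1% formaldehyde, ligated by proximity, amplified by PCR and sequenced. Dividing each hexamer's read frequency for a factor by its frequency for the tag-only sample gives the binding signal.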

ETV3L = target: T2, ETV3L (Homo sapiens, UniProt Q6ZN32 1-361)
T2 sequence: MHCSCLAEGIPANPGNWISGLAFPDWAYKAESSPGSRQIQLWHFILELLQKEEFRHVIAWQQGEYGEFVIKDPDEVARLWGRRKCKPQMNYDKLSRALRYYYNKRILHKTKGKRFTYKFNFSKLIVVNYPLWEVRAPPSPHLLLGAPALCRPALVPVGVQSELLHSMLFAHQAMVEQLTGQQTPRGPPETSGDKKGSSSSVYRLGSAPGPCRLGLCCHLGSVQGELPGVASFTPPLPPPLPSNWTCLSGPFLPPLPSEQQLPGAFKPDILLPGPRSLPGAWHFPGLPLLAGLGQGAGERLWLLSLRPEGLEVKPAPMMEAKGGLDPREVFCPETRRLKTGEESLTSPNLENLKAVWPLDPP
How it was run: as §1

ETS2 = target: T3, ETS2 (Homo sapiens, UniProt P15036 1-469)
T3 sequence: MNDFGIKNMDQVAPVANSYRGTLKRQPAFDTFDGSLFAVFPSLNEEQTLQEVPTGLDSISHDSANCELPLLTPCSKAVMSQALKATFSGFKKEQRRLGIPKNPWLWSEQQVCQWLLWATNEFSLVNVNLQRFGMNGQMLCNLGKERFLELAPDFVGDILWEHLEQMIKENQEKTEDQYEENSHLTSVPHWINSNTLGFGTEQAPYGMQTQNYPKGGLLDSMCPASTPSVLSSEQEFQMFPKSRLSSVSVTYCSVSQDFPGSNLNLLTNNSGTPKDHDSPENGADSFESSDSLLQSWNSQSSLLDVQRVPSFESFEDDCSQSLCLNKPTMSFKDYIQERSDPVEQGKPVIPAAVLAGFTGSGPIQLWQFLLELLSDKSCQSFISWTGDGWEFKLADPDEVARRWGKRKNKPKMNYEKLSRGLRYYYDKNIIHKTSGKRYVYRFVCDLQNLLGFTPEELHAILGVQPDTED
How it was run: as §1

SPDEF = target: T4, SPDEF (Homo sapiens, UniProt O95238 1-335)
T4 sequence: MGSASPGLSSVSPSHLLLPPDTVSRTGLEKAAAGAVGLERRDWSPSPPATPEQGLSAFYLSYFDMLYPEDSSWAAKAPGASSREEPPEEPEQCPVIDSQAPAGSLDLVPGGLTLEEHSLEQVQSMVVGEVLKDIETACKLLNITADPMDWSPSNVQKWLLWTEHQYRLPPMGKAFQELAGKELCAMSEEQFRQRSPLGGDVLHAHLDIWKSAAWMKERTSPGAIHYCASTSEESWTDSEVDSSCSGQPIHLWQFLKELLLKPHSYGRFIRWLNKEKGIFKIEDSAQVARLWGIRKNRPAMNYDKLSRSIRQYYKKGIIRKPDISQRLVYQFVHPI
How it was run: as §1

ETV7 = target: T5, ETV7 (Homo sapiens, UniProt Q9Y603 1-341)
T5 sequence: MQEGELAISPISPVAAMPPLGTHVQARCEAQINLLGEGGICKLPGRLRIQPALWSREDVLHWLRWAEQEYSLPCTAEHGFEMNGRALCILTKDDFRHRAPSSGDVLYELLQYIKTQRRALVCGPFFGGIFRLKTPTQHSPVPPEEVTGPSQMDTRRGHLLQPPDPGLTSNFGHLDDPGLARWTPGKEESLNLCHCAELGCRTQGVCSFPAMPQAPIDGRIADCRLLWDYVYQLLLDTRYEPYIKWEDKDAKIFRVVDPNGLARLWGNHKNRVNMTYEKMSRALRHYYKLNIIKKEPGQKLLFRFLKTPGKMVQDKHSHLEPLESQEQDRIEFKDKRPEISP
How it was run: as §1

ELF5 = target: T6, ELF5 (Homo sapiens, UniProt Q9UKW6-2 1-255)
T6 sequence: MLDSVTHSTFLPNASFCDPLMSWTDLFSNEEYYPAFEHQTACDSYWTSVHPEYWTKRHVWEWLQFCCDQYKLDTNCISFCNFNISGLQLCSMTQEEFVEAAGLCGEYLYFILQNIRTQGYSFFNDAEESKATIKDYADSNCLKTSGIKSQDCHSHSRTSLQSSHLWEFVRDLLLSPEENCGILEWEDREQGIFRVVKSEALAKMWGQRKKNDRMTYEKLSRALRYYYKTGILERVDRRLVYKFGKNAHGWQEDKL
How it was run: as §1

ETV3 = target: T7, ETV3 (Homo sapiens, UniProt P41162-2 1-143)
T7 sequence: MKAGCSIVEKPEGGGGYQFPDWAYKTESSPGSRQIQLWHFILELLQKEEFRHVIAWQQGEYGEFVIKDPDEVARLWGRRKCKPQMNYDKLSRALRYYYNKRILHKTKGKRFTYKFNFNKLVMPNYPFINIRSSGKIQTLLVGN
How it was run: as §1

ETV6 = ETV6 (Homo sapiens, UniProt P41212 1-452)
How it was run: as §1

Sequence of ETV6 (P41212 whole entry): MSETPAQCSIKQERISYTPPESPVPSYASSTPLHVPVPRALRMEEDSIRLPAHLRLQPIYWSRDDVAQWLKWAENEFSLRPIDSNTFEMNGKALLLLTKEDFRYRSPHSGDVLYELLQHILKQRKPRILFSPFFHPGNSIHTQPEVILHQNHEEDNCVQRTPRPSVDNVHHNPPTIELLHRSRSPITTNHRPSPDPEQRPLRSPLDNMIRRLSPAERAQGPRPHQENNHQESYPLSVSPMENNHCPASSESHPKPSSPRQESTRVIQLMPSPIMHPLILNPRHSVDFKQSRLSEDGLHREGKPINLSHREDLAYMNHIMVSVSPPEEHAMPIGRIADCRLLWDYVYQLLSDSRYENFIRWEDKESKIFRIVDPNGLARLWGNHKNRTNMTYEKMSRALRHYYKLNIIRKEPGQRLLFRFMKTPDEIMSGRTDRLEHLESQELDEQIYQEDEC

Sequence | binding signal (ERF) | binding signal (ETV3L) | binding signal (ETS2) | binding signal (SPDEF) | binding signal (ETV7) | binding signal (ELF5) | binding signal (ETV3) | binding signal (ETV6)
ATACCT | 1.12 fold enrichment (6-mer frequency, TF over GST control) | 1.09 fold enrichment (6-mer frequency, TF over GST control) | 1.16 fold enrichment (6-mer frequency, TF over GST control) | 1.04 fold enrichment (6-mer frequency, TF over GST control) | 1.18 fold enrichment (6-mer frequency, TF over GST control) | 1.04 fold enrichment (6-mer frequency, TF over GST control) | 1.11 fold enrichment (6-mer frequency, TF over GST control) | 1.07 fold enrichment (6-mer frequency, TF over GST control)
AAGATT | 1.1 fold enrichment (6-mer frequency, TF over GST control) | 1.18 fold enrichment (6-mer frequency, TF over GST control) | 1.18 fold enrichment (6-mer frequency, TF over GST control) | 1.16 fold enrichment (6-mer frequency, TF over GST control) | 1.16 fold enrichment (6-mer frequency, TF over GST control) | 1.14 fold enrichment (6-mer frequency, TF over GST control) | 1.14 fold enrichment (6-mer frequency, TF over GST control) | 1.19 fold enrichment (6-mer frequency, TF over GST control)
TCTAAA | 1.17 fold enrichment (6-mer frequency, TF over GST control) | 1.18 fold enrichment (6-mer frequency, TF over GST control) | 1.21 fold enrichment (6-mer frequency, TF over GST control) | 1.21 fold enrichment (6-mer frequency, TF over GST control) | 1.18 fold enrichment (6-mer frequency, TF over GST control) | 1.16 fold enrichment (6-mer frequency, TF over GST control) | 1.28 fold enrichment (6-mer frequency, TF over GST control) | 1.12 fold enrichment (6-mer frequency, TF over GST control)
TTCGAC | 1.43 fold enrichment (6-mer frequency, TF over GST control) | 1.39 fold enrichment (6-mer frequency, TF over GST control) | 1.42 fold enrichment (6-mer frequency, TF over GST control) | 1.36 fold enrichment (6-mer frequency, TF over GST control) | 1.37 fold enrichment (6-mer frequency, TF over GST control) | 1.36 fold enrichment (6-mer frequency, TF over GST control) | 1.45 fold enrichment (6-mer frequency, TF over GST control) | 1.3 fold enrichment (6-mer frequency, TF over GST control)
TCAAAA | 1.12 fold enrichment (6-mer frequency, TF over GST control) | 1.18 fold enrichment (6-mer frequency, TF over GST control) | 1.15 fold enrichment (6-mer frequency, TF over GST control) | 1.06 fold enrichment (6-mer frequency, TF over GST control) | 1.22 fold enrichment (6-mer frequency, TF over GST control) | 1.11 fold enrichment (6-mer frequency, TF over GST control) | 1.15 fold enrichment (6-mer frequency, TF over GST control) | 1.24 fold enrichment (6-mer frequency, TF over GST control)
CTCCGA | 1.41 fold enrichment (6-mer frequency, TF over GST control) | 1.38 fold enrichment (6-mer frequency, TF over GST control) | 1.35 fold enrichment (6-mer frequency, TF over GST control) | 1.36 fold enrichment (6-mer frequency, TF over GST control) | 1.24 fold enrichment (6-mer frequency, TF over GST control) | 1.23 fold enrichment (6-mer frequency, TF over GST control) | 1.3 fold enrichment (6-mer frequency, TF over GST control) | 1.33 fold enrichment (6-mer frequency, TF over GST control)
TTGGTT | 1.43 fold enrichment (6-mer frequency, TF over GST control) | 1.45 fold enrichment (6-mer frequency, TF over GST control) | 1.48 fold enrichment (6-mer frequency, TF over GST control) | 1.45 fold enrichment (6-mer frequency, TF over GST control) | 1.52 fold enrichment (6-mer frequency, TF over GST control) | 1.37 fold enrichment (6-mer frequency, TF over GST control) | 1.36 fold enrichment (6-mer frequency, TF over GST control) | 1.44 fold enrichment (6-mer frequency, TF over GST control)
AATTAG | 1.15 fold enrichment (6-mer frequency, TF over GST control) | 1.12 fold enrichment (6-mer frequency, TF over GST control) | 1.09 fold enrichment (6-mer frequency, TF over GST control) | 1.06 fold enrichment (6-mer frequency, TF over GST control) | 1.25 fold enrichment (6-mer frequency, TF over GST control) | 1.1 fold enrichment (6-mer frequency, TF over GST control) | 1.19 fold enrichment (6-mer frequency, TF over GST control) | 1.13 fold enrichment (6-mer frequency, TF over GST control)
TCCGAT | 1.25 fold enrichment (6-mer frequency, TF over GST control) | 1.22 fold enrichment (6-mer frequency, TF over GST control) | 1.28 fold enrichment (6-mer frequency, TF over GST control) | 1.34 fold enrichment (6-mer frequency, TF over GST control) | 1.27 fold enrichment (6-mer frequency, TF over GST control) | 1.27 fold enrichment (6-mer frequency, TF over GST control) | 1.35 fold enrichment (6-mer frequency, TF over GST control) | 1.39 fold enrichment (6-mer frequency, TF over GST control)
TCCCGG | 1.77 fold enrichment (6-mer frequency, TF over GST control) | 2.2 fold enrichment (6-mer frequency, TF over GST control) | 2.34 fold enrichment (6-mer frequency, TF over GST control) | 2.76 fold enrichment (6-mer frequency, TF over GST control) | 1.92 fold enrichment (6-mer frequency, TF over GST control) | 3.07 fold enrichment (6-mer frequency, TF over GST control) | 2.44 fold enrichment (6-mer frequency, TF over GST control) | 2.46 fold enrichment (6-mer frequency, TF over GST control)
AAGATG | 1.18 fold enrichment (6-mer frequency, TF over GST control) | 1.12 fold enrichment (6-mer frequency, TF over GST control) | 1.16 fold enrichment (6-mer frequency, TF over GST control) | 1.1 fold enrichment (6-mer frequency, TF over GST control) | 1.12 fold enrichment (6-mer frequency, TF over GST control) | 1.14 fold enrichment (6-mer frequency, TF over GST control) | 1.09 fold enrichment (6-mer frequency, TF over GST control) | 1.2 fold enrichment (6-mer frequency, TF over GST control)
CGTATT | 1.08 fold enrichment (6-mer frequency, TF over GST control) | 1.09 fold enrichment (6-mer frequency, TF over GST control) | 1.18 fold enrichment (6-mer frequency, TF over GST control) | 1.16 fold enrichment (6-mer frequency, TF over GST control) | 1.07 fold enrichment (6-mer frequency, TF over GST control) | 1.14 fold enrichment (6-mer frequency, TF over GST control) | 1.16 fold enrichment (6-mer frequency, TF over GST control) | 1.22 fold enrichment (6-mer frequency, TF over GST control)
CTAATC | 1.31 fold enrichment (6-mer frequency, TF over GST control) | 1.34 fold enrichment (6-mer frequency, TF over GST control) | 1.32 fold enrichment (6-mer frequency, TF over GST control) | 1.34 fold enrichment (6-mer frequency, TF over GST control) | 1.41 fold enrichment (6-mer frequency, TF over GST control) | 1.33 fold enrichment (6-mer frequency, TF over GST control) | 1.32 fold enrichment (6-mer frequency, TF over GST control) | 1.35 fold enrichment (6-mer frequency, TF over GST control)
GCCTTC | 1.47 fold enrichment (6-mer frequency, TF over GST control) | 1.45 fold enrichment (6-mer frequency, TF over GST control) | 1.44 fold enrichment (6-mer frequency, TF over GST control) | 1.47 fold enrichment (6-mer frequency, TF over GST control) | 1.47 fold enrichment (6-mer frequency, TF over GST control) | 1.67 fold enrichment (6-mer frequency, TF over GST control) | 1.63 fold enrichment (6-mer frequency, TF over GST control) | 1.47 fold enrichment (6-mer frequency, TF over GST control)
CTCAAC | 1.15 fold enrichment (6-mer frequency, TF over GST control) | 1.41 fold enrichment (6-mer frequency, TF over GST control) | 1.27 fold enrichment (6-mer frequency, TF over GST control) | 1.24 fold enrichment (6-mer frequency, TF over GST control) | 1.11 fold enrichment (6-mer frequency, TF over GST control) | 1.16 fold enrichment (6-mer frequency, TF over GST control) | 1.28 fold enrichment (6-mer frequency, TF over GST control) | 1.24 fold enrichment (6-mer frequency, TF over GST control)
